Compound activity deposited in PubChem BioAssay by National Center for Advancing Translational Sciences (NCATS).
ATXN2 expr inh: ATXN2 expression inhibition. Potency, µM (highest dose often 57 µM), for the others: top-dose activity change, negative = inhibition, most hits filed as inhibitors. 0.72% of 360,000 active. HEK-293 ATXN2-luciferase reporter, luminescence, 24 h; further: on the % scale 0 is the no-effect control and ±100 the full control effect; nearly all actives have a fitted effect of over 55% in size
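ATXN2-luciferase reporter cells (luciferase flanked by upstream and downstream ATXN2 gene portions) were treated 24 h at 37 °C with compounds at up to 57 uM. SteadyGlo luminescence gave expression; GF-AFC fluorescence gave viability.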
S2 tox: viability counter-screen for ATXN expression inhibitors | S2 cells (HEK-293 line with an ATXN2-luciferase reporter) viability, CellTiter-Fluor protease fluorescence, 24 h | Potency, µM (highest dose often 56.7 µM), most hits filed as cytotoxic | 0.49% of 400,000 active | AID 651635; further: nearly all actives have a fitted effect of over 40% in size
HepG2 tox: counter-screen for TGF-b inhibitors: cytotoxicity in HepG2 cells; HepG2 CAGA-GFP viability, ATP luminescence, 18 h; Potency, µM (top dose mostly 46.1 µM), for the others: top-dose activity change, negative = cytotoxicity, most hits filed as cytotoxic; 0.76% of 410,000 active
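HepG2 CAGA-GFP cells (1000/well, DMEM with 1% FBS) received compound, then TGF-beta at 500 pg/mL final, and were incubated 18 hours at 37 degrees C. Viability was read by CellTiter-Glo luminescence. Media-only wells were set as complete cell-killing and DMSO as no toxicity.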
TGFb inhibitor: TGF-b pathway inhibition; HepG2 CAGA-GFP TGF-b/SMAD3 reporter, GFP fluorescence, 18 h; TGF-beta stimulated, 500 pg/mL final; Potency, µM (titrated, usually from 46.1 µM), without a hit: at the top dose activity, negative = inhibition, hits mostly inhibitors; 1.2% of 410,000 active; further: on the % scale 0 is the no-effect control and ±100 the full control effect; nearly all actives have a fitted effect of over 65% in size
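HEPG2 CAGA-GFP cells (1000/well, DMEM with 1% FBS) were pre-incubated 2 h at 37 degrees C, given compound by pin tool, then stimulated with TGF-beta at 500 pg/mL final for 18 h before per-cell GFP fluorescence imaging.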
Gal4-VP16 FLuc: inhibits Gal4-VP16 luciferase reporter, ROR gamma counter-screen | Drosophila S2 Gal4-VP16 UAS-luciferase, luminescence, 20 h | Potency, µM (top dose mostly 53.6 µM), without a hit: top-dose activity, negative = inhibition, hits mostly inhibitors | 3.5% of 310,000 active;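 further: Gal4-VP16 expression switched on by copper sulfate through the metallothionein promoter; on the % scale 0 is the no-effect control and ±100 the full control effect; nearly all actives have a fitted effect of over 50% in size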
RORg inh: blocks mouse ROR gamma transcriptional activity; 5.4% of 310,000 active; P51450; Drosophila S2 Gal4-RORgamma UAS-luciferase reporter, 20 h; AID 2551; Potency, µM (highest dose often 53.6 µM), inactives show at the highest dose activity change, negative = inhibition, most hits filed as inhibitors; further: on the % scale 0 is the no-effect control and ±100 the full control effect; nearly all actives have a fitted effect of over 60% in size
Target sequence (P51450 whole entry, looked up, the tested form may be a part): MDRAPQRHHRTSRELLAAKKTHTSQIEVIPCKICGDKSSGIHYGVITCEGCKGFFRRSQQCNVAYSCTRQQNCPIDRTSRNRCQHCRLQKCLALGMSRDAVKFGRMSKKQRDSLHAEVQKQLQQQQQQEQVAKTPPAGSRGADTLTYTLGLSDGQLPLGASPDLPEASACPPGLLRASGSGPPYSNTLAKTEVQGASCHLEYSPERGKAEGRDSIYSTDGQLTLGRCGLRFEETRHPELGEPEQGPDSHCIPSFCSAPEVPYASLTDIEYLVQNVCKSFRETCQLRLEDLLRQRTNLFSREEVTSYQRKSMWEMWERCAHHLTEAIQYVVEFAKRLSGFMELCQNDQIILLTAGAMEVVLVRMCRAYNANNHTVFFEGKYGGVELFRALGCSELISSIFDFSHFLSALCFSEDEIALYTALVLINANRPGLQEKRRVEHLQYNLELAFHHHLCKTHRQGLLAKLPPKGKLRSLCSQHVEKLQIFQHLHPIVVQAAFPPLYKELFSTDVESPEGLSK
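Stably transfected Drosophila Schneider cells are the test system, with ROR gamma fused to Gal4 and luciferase under UAS control; luminescence is read after 20 hr of 700 uM copper sulfate induction at ambient temperature.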
* marks the source's active call; other numbers are inactive results; [ ] = dose if it differs, or a comment. The list is not random: actives were taken first. Their share in the collection is about 6.1%. The call rests on the fitted dose curve; in most records, active means well fitted curve in the direction sought with a large enough effect; inconclusive means small, poorly fitted or top-dose-only effect, or another doubt; inactive means no such curve, though single readings can be large; an effect the other way counts as inactive or inconclusive. Potency means the concentration at half of the fitted maximal effect.

What do the screens show for `CCOc1ccc(-n2cnc3scc(-c4ccc(OC)c(OC)c4)c3c2=O)cc1`?
ATXN2 expr inh: -26%; S2 tox: inactive; HepG2 tox: -30%; TGFb inhibitor: 3%; Gal4-VP16 FLuc: -3%; RORg inh: 35%

How did Cc1ccc(O)c(N=Cc2cc(Cc3ccccc3)cc([N+](=O)[O-])c2O)c1 do in these assays?
ATXN2 expr inh: -2%[11.3 µM]; S2 tox: inactive; HepG2 tox: 0%; TGFb inhibitor: inconclusive; Gal4-VP16 FLuc: -17%[10 µM]; RORg inh: 13µM*

How did Cc1cc(C(=O)N/N=C/c2c(C)[nH]n(-c3ccccc3)c2=O)n[nH]1 do in these assays?
ATXN2 expr inh: -9%; S2 tox: inactive; HepG2 tox: -15%; TGFb inhibitor: 28%; Gal4-VP16 FLuc: inconclusive; RORg inh: 10µM*

How did COc1ccc(Nc2cc(C(=O)NCCCN3CCN(c4ccccc4F)CC3)c3ccccc3n2)c(OC)c1 do in these assays?
HepG2 tox: -44%; TGFb inhibitor: 11µM*

How did c1csc(CNc2ncnc3sccc23)c1 do in these assays?
ATXN2 expr inh: -14%; S2 tox: inactive; HepG2 tox: 1%; TGFb inhibitor: -20%

Results for COc1ccc(CCNC(=S)Nc2ccccc2)cc1 ?
S2 tox: inconclusive; HepG2 tox: -44%; TGFb inhibitor: inconclusive; Gal4-VP16 FLuc: 7.1µM*; RORg inh: 2µM*

How did Cc1cc(C)nc(NNC(=O)c2ccccc2O)n1 do in these assays?
S2 tox: inactive; HepG2 tox: -49%; TGFb inhibitor: -9%; Gal4-VP16 FLuc: 3%; RORg inh: 11µM*

How did Cc1ccc(NC(=O)Cn2c(=O)n(CCCCC(=O)NCCc3ccccc3)c(=O)c3ccccc32)c(C)c1 do in these assays?
ATXN2 expr inh: -13%; S2 tox: inactive; HepG2 tox: -7%; TGFb inhibitor: -16%

How did S=c1nc(Cc2ccccc2)[nH]c2ccccc12 do in these assays?
ATXN2 expr inh: 14%; S2 tox: inactive; HepG2 tox: 4%; TGFb inhibitor: 1%; Gal4-VP16 FLuc: 6.3µM*; RORg inh: 2.8µM*

Results for COC(=O)c1ccc(NC(=S)NC2CCc3ccccc32)cc1 (centres undefined) ?
ATXN2 expr inh: 2%; S2 tox: inactive; HepG2 tox: -15%; TGFb inhibitor: 0%; Gal4-VP16 FLuc: inconclusive; RORg inh: 7.9µM*

How did COc1cccc(CN2CCN(Cc3ccco3)CC2)c1 do in these assays?
ATXN2 expr inh: -2%; S2 tox: inactive; HepG2 tox: 3%; TGFb inhibitor: -6%; Gal4-VP16 FLuc: 1%; RORg inh: -3%

What do the screens show for `COc1ccc(C[C@H]2CN3C(=NC[C@H]3Cc3ccccc3)N2CCNC(=O)c2ccc(C)c(Br)c2)cc1`?
ATXN2 expr inh: inconclusive; S2 tox: 28µM*; HepG2 tox: -116%; TGFb inhibitor: inconclusive; Gal4-VP16 FLuc: -22%; RORg inh: -38%

Results for CCC(=O)NC(C)c1cc(Cl)c2cccnc2c1O (centres undefined) ?
ATXN2 expr inh: 8.9µM*; S2 tox: inconclusive; HepG2 tox: -58%; TGFb inhibitor: 1.8µM*

What do the screens show for `CCOc1ccccc1CN1CCc2nc(N3CCN(C)CC3)ncc2C1`?
ATXN2 expr inh: -8%; S2 tox: inactive; HepG2 tox: -6%; TGFb inhibitor: -3%

Results for COc1ccccc1-c1ccc(C(=O)N2CCC(N3CCc4ccccc4C3)CC2)c(N(C)CC2COCCO2)n1 (centres undefined) ?
S2 tox: inactive

Results for Cc1nn(CC(=O)N2CCN(c3ccccc3F)CC2)c(=O)c2cccn12 ?
HepG2 tox: -3%

What do the screens show for `CCCN(c1c(C)n(C)n(-c2ccccc2)c1=O)S(=O)(=O)c1ccc(C)cc1`?
ATXN2 expr inh: -11%; S2 tox: inactive; HepG2 tox: -26%; TGFb inhibitor: -14%

Results for CSc1nc(=NC(C)=O)ss1 ?
ATXN2 expr inh: 4%; S2 tox: inactive; HepG2 tox: -11%; TGFb inhibitor: -3%; Gal4-VP16 FLuc: -19%; RORg inh: 3.2µM*

What do the screens show for `Cc1cc(/C=C2\C=Cc3ccccc32)cc(C)c1N`?
HepG2 tox: -50%; TGFb inhibitor: inconclusive

How did CN(C)c1ccc(C=c2c3cc(O)ccc3n3c2cc(-c2ccccc2)[n+]3C)cc1 do in these assays?
ATXN2 expr inh: 2%; S2 tox: inactive; HepG2 tox: -58%; TGFb inhibitor: 11µM*

How did Cc1ccc(F)c(NC(=O)/C(C#N)=C(\O)c2ccc(C(C)(C)C)cc2)c1 do in these assays?
S2 tox: inactive; HepG2 tox: 13µM*; TGFb inhibitor: 13µM*; Gal4-VP16 FLuc: -4%; RORg inh: inconclusive

How did CCOC(=O)c1cnc2ccc(C)cc2c1NCCc1ccc(OC)c(OC)c1 do in these assays?
ATXN2 expr inh: -14%; S2 tox: inactive; HepG2 tox: -51%; TGFb inhibitor: 11µM*

What do the screens show for `Oc1cccc(/C=N/n2c(C3CCCCC3)n[nH]c2=S)c1`?
ATXN2 expr inh: 7%; S2 tox: inactive; HepG2 tox: 4%; TGFb inhibitor: 0%; Gal4-VP16 FLuc: -4%; RORg inh: inconclusive

Results for CC1(C)Cc2c(sc3nc(-c4cccs4)n(N)c(=O)c23)CO1 ?
ATXN2 expr inh: -15%; S2 tox: inconclusive; HepG2 tox: -9%; TGFb inhibitor: -17%; Gal4-VP16 FLuc: 16µM*; RORg inh: inconclusive

Results for Cc1cc(C(=O)N/N=C/C=C/c2ccc3c(c2)OCO3)n[nH]1 ?
ATXN2 expr inh: 3%; S2 tox: inactive; HepG2 tox: -6%; TGFb inhibitor: 12%; Gal4-VP16 FLuc: 1%; RORg inh: inconclusive

Results for Cc1ccc(O)c(-c2cc(-c3ccccc3C)[nH]n2)c1 ?
ATXN2 expr inh: 2%; S2 tox: inconclusive; HepG2 tox: 11µM*; TGFb inhibitor: inconclusive; Gal4-VP16 FLuc: 11µM*; RORg inh: 11µM*

What do the screens show for `COc1cc(C2CC(=O)c3c([nH]c(C(=O)OCCOC(C)C)c3C)C2)cc(OC)c1OC` (centres undefined)?
ATXN2 expr inh: 32µM*; S2 tox: inconclusive; HepG2 tox: -46%; TGFb inhibitor: -34%; Gal4-VP16 FLuc: inconclusive; RORg inh: inconclusive
